According to the supplement of paper PMC8728848:
The full list was thinned out, with the strongest signals kept by preference.

Tests used:
Assay in all cases: glycan array binding signal (z-score within array); higher = stronger binding
Settings in all cases: glycan notation: IUPAC condensed, linker removed; mutation: R74S
[1] = molecular target: Gal(b1-4)GlcNAc(b1-3)Gal(b1-4)GlcNAc(b1-3)Gal(b1-4)GlcNAc(b1-3)Gal(b1-4)GlcNAc(b1-2)Man(a1-3)[Gal(b1-4)GlcNAc(b1-3)Gal(b1-4)GlcNAc(b1-3)Gal(b1-4)GlcNAc(b1-3)Gal(b1-4)GlcNAc(b1-2)Man(a1-6)]Man(b1-4)GlcNAc(b1-4)[Fuc(a1-6)]GlcNAc
Method in brief: (§1)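 The binding signal is a Z-score computed within each array and averaged over linkers. Arrays of the same protein sequence at different concentrations or buffers were also averaged together. Data originate from 3228 arrays in the Consortium for Functional Glycomics database, kept only where the protein sequence was available.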

[2] = molecular target: Gal(b1-4)GlcNAc(b1-3)Gal(b1-4)GlcNAc(b1-3)Gal(b1-4)GlcNAc(b1-3)Gal(b1-4)GlcNAc(b1-2)[Gal(b1-4)GlcNAc(b1-3)Gal(b1-4)GlcNAc(b1-3)Gal(b1-4)GlcNAc(b1-3)Gal(b1-4)GlcNAc(b1-6)]Man(a1-6)[Gal(b1-4)GlcNAc(b1-3)Gal(b1-4)GlcNAc(b1-3)Gal(b1-4)GlcNAc(b1-3)Gal(b1-4)GlcNAc(b1-2)Man(a1-3)]Man(b1-4)GlcNAc(b1-4)[Fuc(a1-6)]GlcNAc
Method in brief: as §1

[3] = molecular target: Gal(b1-4)GlcNAc(b1-3)Gal(b1-4)GlcNAc(b1-3)Gal(b1-4)GlcNAc(b1-3)Gal(b1-4)GlcNAc(b1-3)Gal(b1-4)GlcNAc(b1-2)Man(a1-3)[Gal(b1-4)GlcNAc(b1-3)Gal(b1-4)GlcNAc(b1-3)Gal(b1-4)GlcNAc(b1-3)Gal(b1-4)GlcNAc(b1-3)Gal(b1-4)GlcNAc(b1-2)Man(a1-6)]Man(b1-4)GlcNAc(b1-4)GlcNAc
Method in brief: as §1

[4] = molecular target: Gal(b1-4)GlcNAc(b1-3)Gal(b1-4)GlcNAc(b1-3)Gal(b1-4)GlcNAc(b1-3)Gal(b1-4)GlcNAc(b1-3)Gal(b1-4)GlcNAc(b1-2)Man(a1-3)[Gal(b1-4)GlcNAc(b1-3)Gal(b1-4)GlcNAc(b1-3)Gal(b1-4)GlcNAc(b1-3)Gal(b1-4)GlcNAc(b1-3)Gal(b1-4)GlcNAc(b1-2)Man(a1-6)]Man(b1-4)GlcNAc(b1-4)[Fuc(a1-6)]GlcNAc
Method in brief: as §1

[5] = molecular target: Gal(b1-4)GlcNAc(b1-3)Gal(b1-4)GlcNAc(b1-3)Gal(b1-4)GlcNAc(b1-3)Gal(b1-4)GlcNAc(b1-3)Gal(b1-4)GlcNAc(b1-2)[Gal(b1-4)GlcNAc(b1-3)Gal(b1-4)GlcNAc(b1-3)Gal(b1-4)GlcNAc(b1-3)Gal(b1-4)GlcNAc(b1-3)Gal(b1-4)GlcNAc(b1-6)]Man(a1-6)[Gal(b1-4)GlcNAc(b1-3)Gal(b1-4)GlcNAc(b1-3)Gal(b1-4)GlcNAc(b1-3)Gal(b1-4)GlcNAc(b1-3)Gal(b1-4)GlcNAc(b1-2)Man(a1-3)]Man(b1-4)GlcNAc(b1-4)[Fuc(a1-6)]GlcNAc
Method in brief: as §1

[6] = molecular target: GalNAc(b1-3)Gal(a1-4)Gal(b1-4)GlcNAc(b1-3)Gal(b1-4)Glc
Method in brief: as §1

[7] = molecular target: GalNAc(b1-3)Gal(a1-6)Gal(b1-4)Glc
Method in brief: as §1

[8] = molecular target: GalNAc(b1-4)GlcNAc(b1-3)GalNAc(b1-4)GlcNAc
Method in brief: as §1

GlcNAc(b1-3)Fuc = molecular target: GlcNAc(b1-3)Fuc
Method in brief: as §1

[9] = molecular target: GlcNAc(b1-3)Gal(b1-4)GlcNAc(b1-3)Gal(b1-4)GlcNAc(b1-3)Gal(b1-4)GlcNAc(b1-2)Man(a1-3)[GlcNAc(b1-3)Gal(b1-4)GlcNAc(b1-3)Gal(b1-4)GlcNAc(b1-3)Gal(b1-4)GlcNAc(b1-2)Man(a1-6)]Man(b1-4)GlcNAc(b1-4)[Fuc(a1-6)]GlcNAc
Method in brief: as §1

[10] = molecular target: GlcNAc(b1-3)Gal(b1-4)GlcNAc(b1-3)Gal(b1-4)GlcNAc(b1-3)Gal(b1-4)GlcNAc(b1-3)Gal(b1-4)GlcNAc(b1-2)Man(a1-3)[GlcNAc(b1-3)Gal(b1-4)GlcNAc(b1-3)Gal(b1-4)GlcNAc(b1-3)Gal(b1-4)GlcNAc(b1-3)Gal(b1-4)GlcNAc(b1-2)Man(a1-6)]Man(b1-4)GlcNAc(b1-4)[Fuc(a1-6)]GlcNAc
Method in brief: as §1

[11] = molecular target: GlcNAc(b1-3)[GlcNAc(b1-6)]Gal(b1-4)GlcNAc
Method in brief: as §1

GlcNAc(b1-4)GlcNAc = molecular target: GlcNAc(b1-4)GlcNAc
Method in brief: as §1

[12] = molecular target: GlcNAc(b1-4)GlcNAc(b1-4)GlcNAc(b1-4)GlcNAc(b1-4)GlcNAc
Method in brief: as §1

[13] = molecular target: Man(a1-2)Man(a1-6)[Man(a1-3)]Man(a1-6)[Man(a1-2)Man(a1-2)Man(a1-3)]Man
Method in brief: as §1

[14] = molecular target: Neu5Ac(a2-3)Gal(b1-3)GalNAc(b1-4)[Neu5Ac(a2-3)]Gal(b1-4)Glc
Method in brief: as §1

[15] = molecular target: Neu5Ac(a2-3)Gal(b1-3)GlcNAc(b1-3)GalNAc
Method in brief: as §1

[16] = molecular target: Neu5Ac(a2-3)Gal(b1-3)[GlcNAc(b1-6)]GalNAc
Method in brief: as §1

[17] = molecular target: Neu5Ac(a2-3)Gal(b1-4)GlcNAc
Method in brief: as §1

[18] = molecular target: Neu5Ac(a2-3)Gal(b1-4)GlcNAc(b1-2)Man
Method in brief: as §1

[19] = molecular target: Neu5Ac(a2-3)Gal(b1-4)GlcNAc(b1-2)Man(a1-3)[GlcNAc(b1-4)][Neu5Ac(a2-3)Gal(b1-4)GlcNAc(b1-2)Man(a1-6)]Man(b1-4)GlcNAc(b1-4)GlcNAc
Method in brief: as §1

[20] = molecular target: Neu5Ac(a2-6)Gal(b1-4)GlcNAc(b1-2)Man(a1-3)[Man(a1-6)]Man(b1-4)GlcNAc(b1-4)GlcNAc
Method in brief: as §1

[21] = molecular target: Neu5Ac(a2-6)Gal(b1-4)GlcNAc(b1-2)[Neu5Ac(a2-6)Gal(b1-4)GlcNAc(b1-4)]Man(a1-3)[GlcNAc(b1-4)][Neu5Ac(a2-6)Gal(b1-4)GlcNAc(b1-2)[Neu5Ac(a2-6)Gal(b1-4)GlcNAc(b1-6)]Man(a1-6)]Man(b1-4)GlcNAc(b1-4)GlcNAc
Method in brief: as §1

[22] = molecular target: Neu5Gc(a2-3)Gal(b1-4)GlcNAc(b1-3)Gal(b1-4)GlcNAc(b1-2)Man(a1-3)[Neu5Gc(a2-3)Gal(b1-4)GlcNAc(b1-3)Gal(b1-4)GlcNAc(b1-2)Man(a1-6)]Man(b1-4)GlcNAc(b1-4)GlcNAc
Method in brief: as §1

[23] = molecular target: Neu5Gc(a2-3)Gal(b1-4)[Fuc(a1-3)]GlcNAc
Method in brief: as §1

B1: Gal 7 (Homo sapiens) (protein)
chain: MSNVPHKSSLPEGIRPGTVLRIRGLVPPNASRFHVNLLCGEEGGSDAALHFNPRLDTSEVVFNSKEGGSWGREESGPGVPFGRGQPFEVLIIASDDGFKAVVGDAQYHHFRHRLPLARVRLVEVGGDVQLDSVRIF
[1]
  glycan array binding signal (z-score): 4.17
[2]
  glycan array binding signal (z-score): 4.03
[3]
  glycan array binding signal (z-score): 7.44
[4]
  glycan array binding signal (z-score): 4.13
[5]
  glycan array binding signal (z-score): 4.35
[6]
  glycan array binding signal (z-score): -0.451
[7]
  glycan array binding signal (z-score): -0.396
[8]
  glycan array binding signal (z-score): 0.573
GlcNAc(b1-3)Fuc
  glycan array binding signal (z-score): 0.85
[9]
  glycan array binding signal (z-score): 4.14
[10]
  glycan array binding signal (z-score): 2.87
[11]
  glycan array binding signal (z-score): -0.632
GlcNAc(b1-4)GlcNAc
  glycan array binding signal (z-score): -0.382
[12]
  glycan array binding signal (z-score): -0.329
[13]
  glycan array binding signal (z-score): -0.26
[14]
  glycan array binding signal (z-score): -0.265
[15]
  glycan array binding signal (z-score): -0.585
[16]
  glycan array binding signal (z-score): -0.436
[17]
  glycan array binding signal (z-score): -0.58
[18]
  glycan array binding signal (z-score): 0.603
[19]
  glycan array binding signal (z-score): -0.325
[20]
  glycan array binding signal (z-score): -0.264
[21]
  glycan array binding signal (z-score): -0.265
[22]
  glycan array binding signal (z-score): 1.39
[23]
  glycan array binding signal (z-score): -0.084
